# Measurements as given in the supplement of paper PMC9135407.
# “And” between values parts separate entries of the source, which are not always exact repeats. Identical values can stand only once. Counter-ions that a name gives are not always drawn. Screen size: about 5,800 compounds; about 620 (11%) showed activity. Many of the other results were omitted from the sample, so actives are more common in it than they were. Unmarked numbers belong to inactive results.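 Rule for the calls: active = score above a cut-off or among the top three wells of a plate; in these data no inactive exceeds 0.85.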
# System: primary human hepatic stellate cells (donor 1)
# Assay: scaled lipid accumulation score (0 = DMSO-like, 1 = nortriptyline-like); higher = stronger HSC inactivation (lipid re-accumulation), active = hit call of the paper
# Conditions: 48 h
# Method: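 Primary lipid accumulation screen in primary human hepatic stellate cell myofibroblasts (donor 1, passage 8) in 384-well plates. 100 nL of library compound was pin-transferred into 30 µL medium in duplicate, and cells were treated for 48 h. The 'Scaled' score combines distance from plate baseline, toxicity and reproducibility penalties, and is normalised to nortriptyline (positive) and DMSO (negative) controls on each plate. A hit is defined as scaled >0.85 or among the top 3 wells per plate.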
# [1] = library stock concentration: 10 mM
# [2] = library stock concentration: 1 mM
# [3] = library stock concentration: 3.33 mM
smiles,measurement,setting,value
"CCN1CCCC1CNC(=O)c1cc(S(N)(=O)=O)ccc1OC (single isomer, unassigned; (-)) [(-)-Sulpiride]",scaled lipid accumulation score,[1],≤ 0
O=C1CCc2c(ccc3ccccc23)O1 [Splitomicin],scaled lipid accumulation score,[1],≤ -0.006
CCCCC[C@@H](O)/C=C/[C@@H]1[C@H](C/C=C\CCCC(=O)O)[C@@H](O)C[C@H]1O [8-iso-15(R)-Prostaglandin F2.alpha.],scaled lipid accumulation score,[2],≤ 0
CCCCC[C@H](O)/C=C/[C@@H]1[C@@H](C/C=C\CCCC(=O)NC(CO)CO)[C@@H](O)C[C@H]1O [Prostaglandin F2.alpha. serinol amide],scaled lipid accumulation score,[2],≤ 0
Nc1ncnc2c1c(I)cn2[C@@H]1O[C@H](CO)[C@@H](O)[C@H]1O [5-Iodotubercidin],scaled lipid accumulation score,[3],≤ 0
CCCCC[C@H](O)/C=C/[C@H]1C=CC(=O)[C@@H]1C/C=C\CCCC(=O)O [Prostaglandin A2],scaled lipid accumulation score,[2],≤ 0 and ≤ -0.021
N=C(N)N/N=C/c1c(Cl)cccc1Cl [Guanabenz Acetate],scaled lipid accumulation score,[3],≤ 0
same,scaled lipid accumulation score,[1],0.578
N=C(N)N/N=C/c1c(Cl)cccc1Cl [Guanabenz acetate],scaled lipid accumulation score,,0.45
same,scaled lipid accumulation score,library stock concentration: 6.9 mM,0.304
same,scaled lipid accumulation score,library stock concentration: 8.7 mM,0.227
same,scaled lipid accumulation score,[1],0.426 and 0.365
CC(=O)O.N=C(N)N/N=C/c1c(Cl)cccc1Cl [Guanabenz acetate],scaled lipid accumulation score,[1],0.999 (active)
N=C(N)NC(=O)Cc1c(Cl)cccc1Cl [Guanfacine hydrochloride],scaled lipid accumulation score,,≤ 0
same,scaled lipid accumulation score,[1],0.148 and 0.048
N=C(N)NC(=O)Cc1c(Cl)cccc1Cl [Guanfacine HCl],scaled lipid accumulation score,library stock concentration: 7.1 mM,≤ -0.006
"CCCCCC#CCC#CCC#CCC#CCCCC(=O)O [5,8,11,14-Eicosatetraynoic acid]",scaled lipid accumulation score,[2],≤ -0.021
CCCCCCCCCCCCCCCC(=O)N[C@H]1CCOC1=O [N-hexadecanoyl-L-Homoserine lactone],scaled lipid accumulation score,[2],≤ 0
C(=C/CCN(C)C)(/c1c2cccc1)\c3c(cccc3)C=C2.Cl [Cyclobenzaprine hydrochloride],scaled lipid accumulation score,[1],0.991 (active)
C(/c1c2cccc1)(=C/CCN(C)C)\c3c(cccc3)C=C2.Cl [Cyclobenzaprine hydrochloride],scaled lipid accumulation score,,0.86 (active)
CN(C)CCC=C1c2ccccc2C=Cc2ccccc21 [Cyclobenzaprine hydrochloride],scaled lipid accumulation score,library stock concentration: 6.4 mM,0.579
same,scaled lipid accumulation score,[1],0.568
CN(C)CCC=C1c2ccccc2C=Cc2ccccc21 [Cyclobenzaprine HCl],scaled lipid accumulation score,[1],0.745
CN(C)CCC=C1c2ccccc2C=Cc2ccccc21.Cl [Cyclobenzaprine HCl],scaled lipid accumulation score,[3],0.507 (active)
CC(C(=O)O)c1ccc(CC2CCCC2=O)cc1 (stereo not drawn),scaled lipid accumulation score,[1],≤ 0
CC(C(=O)O)c1ccc(CC2CCCC2=O)cc1 (stereo not drawn) [loxoprofen],scaled lipid accumulation score,[1],0.127
C=C1CC[C@H](O)C/C1=C/C=C1\CCC[C@]2(C)[C@@H]([C@H](C)CCCC(C)(C)O)CC[C@@H]12 [Calcifediol],scaled lipid accumulation score,[3],≤ 0
same,scaled lipid accumulation score,library stock concentration: 5 mM,0.042
same,scaled lipid accumulation score,[1],≤ 0
Nc1nc2c(ncn2[C@@H]2O[C@H](CO)[C@@H](O)[C@@H]2O)c(=O)[nH]1 [Ara-G hydrate],scaled lipid accumulation score,[1],≤ 0
Oc1ccc(OC2CCCCO2)cc1 (stereo not drawn) [Deoxyarbutin],scaled lipid accumulation score,[3],≤ 0
same,scaled lipid accumulation score,[1],≤ -0.001
CC(=O)N(CC(O)CO)c1c(I)c(C(=O)NCCO)c(I)c(C(=O)NCC(O)CO)c1I (stereo not drawn),scaled lipid accumulation score,[1],≤ 0
O=C(OC[C@@H]1O[C@H]1c1ccccc1)Oc1ccc([N+](=O)[O-])cc1,scaled lipid accumulation score,[2],≤ 0
CCCCC[C@H](O)/C=C/[C@@H]1[C@@H](CC(=O)CCCCC(=O)O)[C@@H](O)C[C@H]1O [6-keto Prostaglandin F1.alpha.],scaled lipid accumulation score,[2],≤ 0
CCCCC[C@H](O)/C=C/[C@@H]1[C@@H](CC(=O)CCCCC(=O)O)[C@@H](O)C[C@H]1O [6-Keto-prostaglandin F1a],scaled lipid accumulation score,[2],≤ -0.021
COc1c/c(=C2\C=c3ccccc3=N2)[nH]/c1=C\c1[nH]c(C)cc1C [Obatoclax Mesylate (GX15-070)],scaled lipid accumulation score,[3],0.602
same,scaled lipid accumulation score,[1],0.617
CNCCc1ccccn1 [Betahistine mesylate],scaled lipid accumulation score,,0.122
CNCCc1ccccn1 [Betahistine hydrochloride],scaled lipid accumulation score,library stock concentration: 9.6 mM,≤ 0
CNCCc1ccccn1 [Betahistine 2HCl],scaled lipid accumulation score,[3],≤ 0
same,scaled lipid accumulation score,[1],≤ -0.001
CNCCc1c[nH]c(CCC(c2ccccc2)c2ccccc2)n1.O=C(O)C(=O)O.O=C(O)C(=O)O [N-Methylhistaprodifen dioxalate salt],scaled lipid accumulation score,[1],1.02 (active)
CC(NCCC(c1ccccc1)c1ccccc1)c1ccccc1 (stereo not drawn) [Fendiline hydrochloride],scaled lipid accumulation score,,0.144
same,scaled lipid accumulation score,[1],0.431
CCCc1nc(C)c2c(=O)nc(-c3cc(S(=O)(=O)N4CCN(CC)CC4)ccc3OCC)[nH]n12 [Vardenafil HCl Trihydrate],scaled lipid accumulation score,[3],≤ 0
same,scaled lipid accumulation score,[1],0.473
CCCc1nc(C)c2c(=O)nc(-c3cc(S(=O)(=O)N4CCN(CC)CC4)ccc3OCC)[nH]n12,scaled lipid accumulation score,[1],≤ 0
COc1cc2ncnc(-n3nc(-c4ccccn4)nc3N)c2cc1OC,scaled lipid accumulation score,library stock concentration: 80 uM,≤ 0
same,scaled lipid accumulation score,library stock concentration: 400 uM,0.052
same,scaled lipid accumulation score,library stock concentration: 2 mM,0.101
same,scaled lipid accumulation score,[1],0.046
N[C@H]1C(O)O[C@H](CO)[C@@H](O)[C@@H]1O (stereo partly drawn) [Glucosamine hydrochloride],scaled lipid accumulation score,library stock concentration: 9.3 mM,≤ -0.001
same,scaled lipid accumulation score,[1],0.034
"CCCCCC=CCC=CCC=CCC=CCCCCCC(=O)O [Adrenic acid (22:4, n-6)]",scaled lipid accumulation score,[2],≤ -0.01
"CCN(CC)CCOc1ccc(/C(=C(/Cl)c2ccccc2)c2ccccc2)cc1.O=C(O)CC(O)(CC(=O)O)C(=O)O [Clomiphene citrate (Z,E)]",scaled lipid accumulation score,,0.946 (active)
CCCC(C(=O)OCCN(CC)CC)(c1ccccc1)c1ccccc1 [Proadifen hydrochloride],scaled lipid accumulation score,,0.228
same,scaled lipid accumulation score,library stock concentration: 5.1 mM,0.536
same,scaled lipid accumulation score,[1],0.511
CCN(CC)CCOc1ccc(C(=C(Cl)c2ccccc2)c2ccccc2)cc1.O=C(O)CC(O)(CC(=O)O)C(=O)O [Clomid],scaled lipid accumulation score,[1],0.963 (active)
CCN(CC)CCOc1ccc(C(=C(Cl)c2ccccc2)c2ccccc2)cc1 [Clomifene citrate],scaled lipid accumulation score,[3],0.72
CCN(CC)CCOc1ccc(C(=C(Cl)c2ccccc2)c2ccccc2)cc1 [Clomiphene citrate],scaled lipid accumulation score,library stock concentration: 4.9 mM,0.705
same,scaled lipid accumulation score,[1],≤ 0
CCN(CC)CCOCCOC(=O)C(CC)(CC)c1ccccc1.O=C(O)CC(O)(CC(=O)O)C(=O)O,scaled lipid accumulation score,[1],0.866 (active)
CCCC(C(=O)OCCN(CC)CC)(c1ccccc1)c1ccccc1 [SKF-525A hydrochloride],scaled lipid accumulation score,[1],0.355
CCN(CC)CCOCCOC(=O)C1(c2ccccc2)CCCC1 [Carbetapentane citrate],scaled lipid accumulation score,,0.595
same,scaled lipid accumulation score,[1],0.72 and 0.014 and 0.411
CCN(CC)CCOc1ccc(C(=C(Cl)c2ccccc2)c2ccccc2)cc1.O=C(O)CC(O)(CC(=O)O)C(=O)O [Clomifene citrate],scaled lipid accumulation score,[1],1.12 (active)
CCN(CC)CCOC(=O)c1ccc(N)cc1 [Procaine HCl],scaled lipid accumulation score,[3],≤ 0
same,scaled lipid accumulation score,[1],≤ -0.001
CCN(CC)CCOCCOC(=O)C1(c2ccccc2)CCCC1 [Pentoxyverine Citrate],scaled lipid accumulation score,[3],≤ 0
same,scaled lipid accumulation score,[1],0.424
CCN(CC)CCOC(=O)c1ccc(N)cc1 [Procaine hydrochloride],scaled lipid accumulation score,,0.256
same,scaled lipid accumulation score,library stock concentration: 7.3 mM,≤ 0
same,scaled lipid accumulation score,[1],≤ 0
COc1ccc(C(Cl)=C(c2ccc(OC)cc2)c2ccc(OC)cc2)cc1 [Chlorotrianisene],scaled lipid accumulation score,,≤ 0
same,scaled lipid accumulation score,library stock concentration: 5.3 mM,0.022
same,scaled lipid accumulation score,[1],≤ 0
